From PubChem BioAssay (EPA / NIEHS)
Several values for one entry are separate records, joined by “and”; a condition that tells them apart may be missing. Equal values may be shown once. Records with an inconclusive call do not appear. More than one record can exist for a structure, and the calls need not agree. Activity calls are given as the source filed them. How the source made its calls, unless noted: active means hit-call score of the fitted dose curve at least 0.9, where 1 is the maximum; inactive means score below 0.9.

Columns and labels:
[1] = read-out: Collagen I, COL1A1 (gene 1277); assay: BSK_MyoF_CollagenI: BioMAP Diversity Plus: MyoF Assay for Collagen I Biomarker Activity (AID 2284238); conditions: primary human lung fibroblasts
Method in brief: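 Multiplexed primary human lung fibroblast system; Collagen I measured by ELISA at 24 h post-dose. Increases are referenced to DMSO.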

[2] = read-out: Collagen III, COL3A1 (gene 1281); assay: BSK_MyoF_CollagenIII: BioMAP Diversity Plus: MyoF Assay for Collagen III Biomarker Activity (AID 2284239); conditions: primary human lung fibroblasts
Method in brief: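 Compounds are added to primary human lung fibroblasts and left for 24 hours. Collagen III is then quantified by ELISA. Analysis takes DMSO as baseline and fits increases in signal.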

[3] = CCTE_Mundy_HCI_hNP1_CellTiter: CCTE's Cell Titer-Glo 2 Assay in human neuroprogenitor cells for Viability, Mundy Lab (AID 2284241; active means hit-call score of the fitted dose curve at least 0.9, where 1 is the maximum)
Method in brief: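 Measures ATP content in human neural progenitors derived from WA09 embryonic cells. Read-out at 26.5 hours after dosing, with DMSO serving as the negative control and baseline.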

[4] = read-out: Interleukin 17F (IL17F), IL17F (gene 112744); assay: BSK_BT_xIL17F: BioMAP Diversity Plus: BT Assay for Interleukin 17F (IL17F) Biomarker Activity (AID 2284243); conditions: primary human B cells with PBMC
Method in brief: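 Measures secreted IL-17F from a human B cell plus PBMC co-culture at 24 h post-dose by Luminex xMAP, with DMSO defining baseline activity.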

[5] = read-out: Actin alpha 1 (ACTA1), ACTA1 (gene 58); assay: BSK_MyoF_ACTA1: BioMAP Diversity Plus: MyoF Assay for Actin alpha 1 (ACTA1) Biomarker Activity (AID 2284244); conditions: primary human lung fibroblasts
Method in brief: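 Lung fibroblasts, human primary, 24 h compound exposure → a-SMA ELISA. Positive-direction fit vs DMSO control.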

[6] = read-out: Interleukin 2 (IL2), IL2 (gene 3558); assay: BSK_BT_xIL2: BioMAP Diversity Plus: BT Assay for Interleukin 2 (IL2) Biomarker Activity (AID 2284245); conditions: primary human B cells with PBMC
Method in brief: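 B cell + PBMC co-culture (human primary), compound added, 24 h incubation; secreted IL-2 measured multiplexed on Luminex xMAP; gain-of-signal fit vs DMSO.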

[7] = read-out: Basic fibroblast growth factor (bFGF), FGF2 (gene 2247); assay: BSK_MyoF_bFGF: BioMAP Diversity Plus: MyoF Assay for Basic fibroblast growth factor (bFGF) Biomarker Activity (AID 2284246); conditions: primary human lung fibroblasts
Method in brief: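 ELISA-measured bFGF level serves as the read-out, taken 24 h after chemical dosing of human lung fibroblasts. Values represent signal gain over the DMSO negative control.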

[8] = read-out: Collagen IV, COL4A1 (gene 1282); assay: BSK_MyoF_CollagenIV: BioMAP Diversity Plus: MyoF Assay for Collagen IV Biomarker Activity (AID 2284247); conditions: primary human lung fibroblasts
Method in brief: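 Steps: dose human lung fibroblasts; culture 24 h; quantify Collagen IV by ELISA; fit increase versus DMSO control. Parallel SRB total-protein staining (0.1% SRB after 10% TCA fixation, 560 nm) tracks overt cytotoxicity.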

[9] = read-out: Monokine induced gamma interferon (MIG), CXCL9 (gene 4283); assay: BSK_KF3CT_MIG: BioMAP Diversity Plus: KF3CT Assay for Monokine induced gamma interferon (MIG) Biomarker Activity (AID 2284248); conditions: primary human keratinocytes with fibroblasts
Method in brief: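 The assay uses a co-culture of human keratinocytes and foreskin fibroblasts. Measurement occurs 24 hours after dosing, with MIG detected by ELISA and the DMSO control as baseline.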

[10] = read-out: Vascular cell adhesion molecule 1 (VCAM1), VCAM1 (gene 7412); assay: BSK_BF4T_VCAM1: BioMAP Diversity Plus: BF4T Assay for Vascular cell adhesion molecule 1 (VCAM1) Biomarker Activity (AID 2284249); conditions: primary human bronchial epithelial cells with fibroblasts
Method in brief: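 Human bronchial epithelial cell and dermal fibroblast co-culture exposed 24 h. VCAM-1 measured by ELISA; parallel SRB total-protein staining for cytotoxicity. Fitted in positive direction relative to DMSO.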

[11] = read-out: Collagen I, COL1A1 (gene 1277); assay: BSK_hDFCGF_CollagenI: BioMAP Diversity Plus: hDFCGF Assay for Collagen I Biomarker Activity (AID 2284250); conditions: primary human foreskin fibroblasts
Method in brief: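 Human skin primary fibroblasts dosed with test chemical, harvested at 24 h, Collagen I quantified by ELISA; parallel SRB staining (0.1% SRB after 10% TCA fixation, 560 nm) tracked cytotoxicity.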

[12] = read-out: Interferon-inducible T-cell alpha chemoattractant (ITAC), CXCL11 (gene 6373); assay: BSK_hDFCGF_ITAC: BioMAP Diversity Plus: hDFCGF Assay for Interferon-inducible T-cell alpha chemoattractant (ITAC) Biomarker Activity (AID 2284251); conditions: primary human foreskin fibroblasts
Method in brief: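 ELISA readout of I-TAC after 24 h chemical exposure; human dermal foreskin fibroblast primary cells. Positive-direction fitting vs DMSO baseline. Parallel SRB total-protein staining (0.1% SRB after 10% TCA fixation, 560 nm) flags cytotoxicity.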

[13] = read-out: Plasminogen activator inhibitor-1 (PAI1), SERPINE1 (gene 5054); assay: BSK_KF3CT_PAI1: BioMAP Diversity Plus: KF3CT Assay for Plasminogen activator inhibitor-1 (PAI1) Biomarker Activity (AID 2284252); conditions: primary human keratinocytes with fibroblasts
Method in brief: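 ELISA read-out of PAI-1 taken 24 h after chemical treatment of a human skin primary co-culture of keratinocytes and foreskin fibroblasts. Increases over DMSO-treated wells defined activity.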

[14] = read-out: Interleukin-8 (IL8), CXCL8 (gene 3576); assay: BSK_KF3CT_IL8: BioMAP Diversity Plus: KF3CT Assay for Interleukin-8 (IL8) Biomarker Activity (AID 2284254); conditions: primary human keratinocytes with fibroblasts
Method in brief: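 ELISA detection of IL-8 from a human skin co-culture, keratinocytes with foreskin fibroblasts, at 24 h following chemical exposure, with gain of signal scored against DMSO controls.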

[15] = read-out: Macrophage Inflammatory Protein-1 Alpha (MIP1a), CCL3 (gene 6348); assay: BSK_IMphg_MIP1a: BioMAP Diversity Plus: IMphg Assay for Macrophage Inflammatory Protein-1 Alpha (MIP1a) Biomarker Activity (AID 2284255); conditions: primary human endothelial cells with macrophages
Method in brief: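 Co-culture of human venular endothelial cells and macrophages exposed to compounds for 24 h; MIP-1a measured by ELISA relative to DMSO. Cytotoxicity assessed in parallel cultures by sulforhodamine B total-protein staining at 560 nm.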

[16] = read-out: Plasminogen activator inhibitor-1 (PAI1), SERPINE1 (gene 5054); assay: BSK_MyoF_PAI1: BioMAP Diversity Plus: MyoF Assay for Plasminogen activator inhibitor-1 (PAI1) Biomarker Activity (AID 2284256); conditions: primary human lung fibroblasts
Method in brief: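 Activity reflects increased PAI-1, determined by ELISA and compared with DMSO, in human lung fibroblasts treated for 24 h.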

CD69, CD69 (gene 969) = assay: BSK_IMphg_CD69: BioMAP Diversity Plus: IMphg Assay for CD69 Biomarker Activity (AID 2284257); conditions: primary human endothelial cells with macrophages
Method in brief: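 Human venular endothelial cells co-cultured with macrophages; CD69 quantified by ELISA 24 h after compound addition. Activity fitted in the positive direction relative to DMSO baseline; cytotoxicity tracked in parallel cultures via SRB total-protein staining.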

[17] = read-out: Eotaxin 3, CCL26 (gene 10344); assay: BSK_BF4T_Eotaxin3: BioMAP Diversity Plus: BF4T Assay for Eotaxin 3 Biomarker Activity (AID 2284258); conditions: primary human bronchial epithelial cells with fibroblasts
Method in brief: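 Co-culture of human bronchial epithelial cells and dermal fibroblasts, exposed to chemicals for 24 h versus DMSO. Eotaxin-3 quantified by ELISA; cytotoxicity checked in parallel cultures by sulforhodamine B total-protein staining.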

[18] = read-out: Monocyte Chemoattractant Protein-1 (MCP1), CCL2 (gene 6347); assay: BSK_BF4T_MCP1: BioMAP Diversity Plus: BF4T Assay for Monocyte Chemoattractant Protein-1 (MCP1) Biomarker Activity (AID 2284259); conditions: primary human bronchial epithelial cells with fibroblasts
Method in brief: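 Co-culture of bronchial epithelial cells and dermal fibroblasts dosed with chemical; MCP-1 measured by ELISA 24 h later. Activity fitted in positive direction versus DMSO; cytotoxicity checked by SRB staining in parallel cultures.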

[19] = read-out: Monocyte Chemoattractant Protein-1 (MCP1), CCL2 (gene 6347); assay: BSK_IMphg_MCP1: BioMAP Diversity Plus: IMphg Assay for Monocyte Chemoattractant Protein-1 (MCP1) Biomarker Activity (AID 2284253); conditions: primary human endothelial cells with macrophages
Method in brief: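 Human venular endothelial cells co-cultured with macrophages; MCP-1 measured by ELISA 24 hours post-dose and fitted against DMSO. Cytotoxicity monitored by SRB total-protein staining in parallel cultures.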

Measured: AC50

NC(O)(C(F)(F)F)C(F)(F)F
inactive: [1] | [2] | [3] | [4] | [5] | [6] | [7] | [8] | [9] | [10] | [11] | [12] | [13] | [14] | [15] | [16] | CD69, CD69 (gene 969) | [17] | [18]

FC(F)(F)C(F)(F)C(F)(F)C(F)(F)C(F)(F)C(F)(F)CC[Si](Cl)(Cl)Cl
inactive: [1] | [2] | [4] | [5] | [6] | [7] | [8] | [9] | [10] | [11] | [12] | [13] | [19] | [14] | [15] | [16] | CD69, CD69 (gene 969) | [17] | [18]

O=C(O)C(F)(F)C(F)(F)C(F)(F)OC(F)(C(F)(F)F)C(F)(F)F
inactive: [1] | [2] | [3] | [4] | [5] | [6] | [7] | [8] | [9] | [10] | [11] | [12] | [13] | [14] | [15] | [16] | CD69, CD69 (gene 969) | [17] | [18]
active: [14] 16.5 µM | [18] 5.77 µM

OCC(F)(F)C(F)(F)C(F)(F)CO
inactive: [1] | [2] | [4] | [5] | [6] | [7] | [8] | [9] | [10] | [11] | [12] | [13] | [14] | [15] | [16] | CD69, CD69 (gene 969) | [17] | [18]
active: [12] 9.21 µM

CCN(CCO)S(=O)(=O)C(F)(F)C(F)(F)C(F)(F)C(F)(F)C(F)(F)C(F)(F)C(F)(F)C(F)(F)F
inactive: [3] | [5] | [7] | [8] | [10] | [11] | [14] | [16] | CD69, CD69 (gene 969) | [17] | [18]
active: [1] 19.9 µM and 20.3 µM | [2] 18.9 µM and 23.2 µM | [4] 13 µM and 12.6 µM | [5] 19.5 µM | [6] 26.7 µM and 25.7 µM | [7] 43 µM | [9] 22.7 µM and 31.6 µM | [12] 34.8 µM and 24.3 µM | [13] 17.7 µM and 8.86 µM | [14] 5.61 µM | [15] 1.54 µM and 12.7 µM | [16] 55.1 µM | CD69, CD69 (gene 969) 6.74 µM

O=S(=O)(O)CCC(F)(F)C(F)(F)C(F)(F)C(F)(F)C(F)(F)C(F)(F)C(F)(F)C(F)(F)F
active: [12] 30 µM | [14] 30 µM | CD69, CD69 (gene 969) 30 µM | [17] 15.1 µM and 8.3 µM
inactive: [1] | [2] | [4] | [5] | [6] | [7] | [8] | [9] | [10] | [11] | [12] | [13] | [14] | [15] | [16] | CD69, CD69 (gene 969) | [18]

NCC(F)(F)C(F)(F)C(F)(F)C(F)(F)C(F)(F)C(F)(F)C(F)(F)C(F)(F)F
inactive: [1] | [2] | [4] | [5] | [6] | [7] | [8] | [9] | [10] | [11] | [12] | [13] | [14] | [15] | [16] | CD69, CD69 (gene 969) | [17] | [18]

OCC(F)(F)C(F)(F)C(F)(F)C(F)(F)C(F)(F)C(F)(F)C(F)(F)C(F)(F)CO
active: [1] 40.4 µM | [2] 37.1 µM and 45.7 µM | [4] 53.8 µM and 38.5 µM | [5] 44.9 µM and 42.5 µM | [6] 54.7 µM and 46.9 µM | [7] 54.4 µM | [8] 49.1 µM | [9] 49.2 µM and 48.4 µM | [10] 12 µM | [12] 44.9 µM and 43 µM | [13] 54.3 µM and 48.3 µM | [14] 47.4 µM and 50.4 µM | [15] 50 µM and 51.6 µM | CD69, CD69 (gene 969) 54.4 µM and 42.6 µM | [17] 15.3 µM and 16.6 µM | [18] 16.7 µM and 9.07 µM
inactive: [1] | [7] | [8] | [10] | [11] | [16]

O=C(O)CCC(F)(F)C(F)(F)C(F)(F)F
inactive: [1] | [2] | [3] | [4] | [5] | [6] | [7] | [8] | [9] | [10] | [11] | [12] | [13] | [14] | [15] | [16] | CD69, CD69 (gene 969) | [17] | [18]

CCOC(=O)CC(=O)C(F)(F)C(F)(F)F
inactive: [1] | [2] | [4] | [5] | [6] | [7] | [8] | [9] | [10] | [11] | [12] | [13] | [14] | [15] | [16] | CD69, CD69 (gene 969) | [17] | [18]
